# Over roughly 2,900 compounds, “NF-kB SEAP reporter activity, fold change vs agonist alone” has its median near 0.99; the highest 2% begin near 2.6. Many of the other results were omitted from the sample, so the highest values are more common in it than they were.
# Assays:
# RAW-Dual [1] = experiment: NF-kB SEAP reporter activity, fold change vs agonist alone; higher = enhanced NF-kB activity
# How it was run: (§1)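 Library stock was pin-tooled at 50 nL into 384-well plates of RAW-Dual macrophages (50,000 cells/well, DMEM), followed 1 h later by a PRR agonist, and the cells were kept at 37 °C, 5% CO2. Supernatant collected after 20 hours was read for IRF by QuantiLuc luminescence and for NF-κB by QuantiBlue absorbance at 620 nm. Reporter activity is fold change over agonist-alone wells, and a well counted as cytotoxic when its IncuCyte confluency was below 70% of agonist controls in both mask sets.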
# RAW-Dual [2] = experiment: NF-kB SEAP reporter activity, fold change vs agonist alone; cytotoxicity flag (confluency mask): not cytotoxic; higher = enhanced NF-kB activity
# How it was run: as §1
# RAW-Dual [3] = experiment: NF-kB SEAP reporter activity, fold change vs agonist alone; cytotoxicity flag (confluency mask): cytotoxic (confluency <70% of control); higher = enhanced NF-kB activity
# How it was run: as §1
# [4] = library stock concentration (final ~1000-fold dilution): 10 mM water, cytotoxicity flag (confluency mask): not cytotoxic, agonist: Imiquimod (TLR7) […]
# [5] = library stock concentration (final ~1000-fold dilution): 10 mM water, cytotoxicity flag (confluency mask): not cytotoxic, agonist: MPLA (TLR4) […]
# [6] = agonist: ODN 1826 (TLR9) 0.5 ug/mL
# [7] = agonist: Pam2CSK4 (TLR2/6) 0.1 ug/mL
# [8] = agonist: Pam3CSK4 (TLR2/1) 0.1 ug/mL
# [9] = library stock concentration (final ~1000-fold dilution): 10 mM, cytotoxicity flag (confluency mask): not cytotoxic, agonist: Imiquimod (TLR7) […]
# [10] = library stock concentration (final ~1000-fold dilution): 10 mM, cytotoxicity flag (confluency mask): not cytotoxic, agonist: MPLA (TLR4) […]
structure (smiles),measurement,setting,value
CC(C)(C)N.CCCC(NC(C)C(=O)N1C(C(=O)O)CC2CCCCC21)C(=O)OCC (stereo not given),NF-kB SEAP reporter activity,RAW-Dual [1]; [4],0.909
same,NF-kB SEAP reporter activity,RAW-Dual [1]; [5],1.04
CC(C)(C)N.CCCC(NC(C)C(=O)N1C(C(=O)O)CC2CCCCC21)C(=O)OCC (stereo not given) (library stock concentration (final ~1000-fold dilution): 10 mM water),NF-kB SEAP reporter activity,RAW-Dual [2]; agonist: LPS (TLR4) 0.1 ug/mL,1.05
same,NF-kB SEAP reporter activity,RAW-Dual [2]; [6],1.13
same,NF-kB SEAP reporter activity,RAW-Dual [2]; [7],1.17
same,NF-kB SEAP reporter activity,RAW-Dual [2]; [8],1.02
CC(C)(C)Cn1c(N)nc2ccc(-c3[nH]c(C(C)(C)C)nc3-c3ccc(F)cc3)nc21.CS(=O)(=O)O.CS(=O)(=O)O (library stock concentration (final ~1000-fold dilution): 10 mM water),NF-kB SEAP reporter activity,RAW-Dual [2]; agonist: LPS (TLR4) 0.1 ug/mL,1.03
same,NF-kB SEAP reporter activity,RAW-Dual [2]; [6],0.512
same,NF-kB SEAP reporter activity,RAW-Dual [2]; [7],0.242
same,NF-kB SEAP reporter activity,RAW-Dual [2]; [8],0.506
CC(C)(C)Cn1c(N)nc2ccc(-c3[nH]c(C(C)(C)C)nc3-c3ccc(F)cc3)nc21.CS(=O)(=O)O.CS(=O)(=O)O,NF-kB SEAP reporter activity,RAW-Dual [1]; [4],0.303
same,NF-kB SEAP reporter activity,RAW-Dual [1]; [5],0.892
C1=CCOCc2cc(ccc2OCCN2CCCC2)Nc2nccc(n2)-c2cccc(c2)COC1 (library stock concentration (final ~1000-fold dilution): 10 mM),NF-kB SEAP reporter activity,RAW-Dual [3]; agonist: LPS (TLR4) 0.1 ug/mL,0.498
same,NF-kB SEAP reporter activity,RAW-Dual [3]; [6],0.245
same,NF-kB SEAP reporter activity,RAW-Dual [3]; [7],0.176
same,NF-kB SEAP reporter activity,RAW-Dual [3]; [8],0.256
C1=CCOCc2cc(ccc2OCCN2CCCC2)Nc2nccc(n2)-c2cccc(c2)COC1,NF-kB SEAP reporter activity,"RAW-Dual [1]; library stock concentration (final ~1000-fold dilution): 10 mM, cytotoxicity flag (confluency mask): cytotoxic (confluency <70% of control), agonist: Imiquimod (TLR7) […]",1.52
same,NF-kB SEAP reporter activity,"RAW-Dual [1]; library stock concentration (final ~1000-fold dilution): 10 mM, cytotoxicity flag (confluency mask): cytotoxic (confluency <70% of control), agonist: MPLA (TLR4) […]",0.838
CC(C)n1cc(-c2ccc3c(c2)N(C)CC3)c2c(NS(=O)(=O)c3ccn(C)n3)ccnc21 (library stock concentration (final ~1000-fold dilution): 10 mM),NF-kB SEAP reporter activity,RAW-Dual [2]; agonist: LPS (TLR4) 0.1 ug/mL,1.25
same,NF-kB SEAP reporter activity,RAW-Dual [2]; [6],1.12
same,NF-kB SEAP reporter activity,RAW-Dual [2]; [7],1.14
same,NF-kB SEAP reporter activity,RAW-Dual [2]; [8],1.07
CC(C)n1cc(-c2ccc3c(c2)N(C)CC3)c2c(NS(=O)(=O)c3ccn(C)n3)ccnc21,NF-kB SEAP reporter activity,RAW-Dual [1]; [9],0.948
same,NF-kB SEAP reporter activity,RAW-Dual [1]; [10],1.02
O=C1c2c(O)cc(O)cc2OC(c2cc(O)c(O)c(O)c2)C1O (stereo not given) (library stock concentration (final ~1000-fold dilution): 10 mM),NF-kB SEAP reporter activity,RAW-Dual [2]; agonist: LPS (TLR4) 0.1 ug/mL,0.954
same,NF-kB SEAP reporter activity,RAW-Dual [2]; [6],1.02
same,NF-kB SEAP reporter activity,RAW-Dual [2]; [7],0.798
same,NF-kB SEAP reporter activity,RAW-Dual [2]; [8],0.657
O=C1c2c(O)cc(O)cc2OC(c2cc(O)c(O)c(O)c2)C1O (stereo not given),NF-kB SEAP reporter activity,RAW-Dual [1]; [9],0.946
same,NF-kB SEAP reporter activity,RAW-Dual [1]; [10],1.07
CC(C)(C)NC(=O)c1cncn1C1CCN(c2ccc(-c3nnc(C(F)(F)F)o3)cn2)CC1,NF-kB SEAP reporter activity,RAW-Dual [1]; [9],1.87
same,NF-kB SEAP reporter activity,RAW-Dual [1]; [10],2.37
CC(C)(C)NC(=O)c1cncn1C1CCN(c2ccc(-c3nnc(C(F)(F)F)o3)cn2)CC1 (library stock concentration (final ~1000-fold dilution): 10 mM),NF-kB SEAP reporter activity,RAW-Dual [2]; agonist: LPS (TLR4) 0.1 ug/mL,6.27
same,NF-kB SEAP reporter activity,RAW-Dual [2]; [6],3.15
same,NF-kB SEAP reporter activity,RAW-Dual [2]; [7],1.66
same,NF-kB SEAP reporter activity,RAW-Dual [2]; [8],2.84
CC1(C)CCC2(C(=O)O)CCC3(C)C(=CCC4C5(C)CCC(=O)C(C)(C)C5CCC43C)C2C1 (stereo not given),NF-kB SEAP reporter activity,RAW-Dual [1]; [9],0.8
same,NF-kB SEAP reporter activity,RAW-Dual [1]; [10],1.27
CC1(C)CCC2(C(=O)O)CCC3(C)C(=CCC4C5(C)CCC(=O)C(C)(C)C5CCC43C)C2C1 (stereo not given) (library stock concentration (final ~1000-fold dilution): 10 mM),NF-kB SEAP reporter activity,RAW-Dual [2]; agonist: LPS (TLR4) 0.1 ug/mL,0.91
same,NF-kB SEAP reporter activity,RAW-Dual [2]; [6],0.824
same,NF-kB SEAP reporter activity,RAW-Dual [2]; [7],0.664
same,NF-kB SEAP reporter activity,RAW-Dual [2]; [8],0.842
CC(=O)N1c2ccc(-c3ccc(C(=O)O)cc3)cc2C(Nc2ccc(Cl)cc2)CC1C (stereo not given) (library stock concentration (final ~1000-fold dilution): 10 mM),NF-kB SEAP reporter activity,RAW-Dual [2]; agonist: LPS (TLR4) 0.1 ug/mL,4.2
same,NF-kB SEAP reporter activity,RAW-Dual [2]; [6],2.49
same,NF-kB SEAP reporter activity,RAW-Dual [2]; [7],1.06
same,NF-kB SEAP reporter activity,RAW-Dual [2]; [8],1.85
CC(=O)N1c2ccc(-c3ccc(C(=O)O)cc3)cc2C(Nc2ccc(Cl)cc2)CC1C (stereo not given),NF-kB SEAP reporter activity,RAW-Dual [1]; [9],1.56
same,NF-kB SEAP reporter activity,RAW-Dual [1]; [10],2.37
CC(=O)OC12COC1CC(O)C1(C)C(=O)C(O)C3=C(C)C(OC(=O)C(O)C(NC(=O)OC(C)(C)C)c4ccccc4)CC(O)(C(OC(=O)c4ccccc4)C21)C3(C)C.O.O.O (stereo not given),NF-kB SEAP reporter activity,RAW-Dual [1]; [9],1.07
same,NF-kB SEAP reporter activity,RAW-Dual [1]; [10],1.23

# From the supplement of paper PMC10037445
